# PI4K2A block: blocks human PI4K2A kinase activity. activity change, negative = inhibition, % at 76.9 µM. hit rate 0.13% among 420,000. AID 1346378. Q9BTU6. purified PI4K2A, ADP-Glo luminescence, 1 h; stronger effect = lower value; in the data active = activity change below about -50%; inconclusive = mostly about -30% to -49%;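 note: -100% = wells without enzyme as full effect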
# Target sequence (Q9BTU6 whole entry, looked up): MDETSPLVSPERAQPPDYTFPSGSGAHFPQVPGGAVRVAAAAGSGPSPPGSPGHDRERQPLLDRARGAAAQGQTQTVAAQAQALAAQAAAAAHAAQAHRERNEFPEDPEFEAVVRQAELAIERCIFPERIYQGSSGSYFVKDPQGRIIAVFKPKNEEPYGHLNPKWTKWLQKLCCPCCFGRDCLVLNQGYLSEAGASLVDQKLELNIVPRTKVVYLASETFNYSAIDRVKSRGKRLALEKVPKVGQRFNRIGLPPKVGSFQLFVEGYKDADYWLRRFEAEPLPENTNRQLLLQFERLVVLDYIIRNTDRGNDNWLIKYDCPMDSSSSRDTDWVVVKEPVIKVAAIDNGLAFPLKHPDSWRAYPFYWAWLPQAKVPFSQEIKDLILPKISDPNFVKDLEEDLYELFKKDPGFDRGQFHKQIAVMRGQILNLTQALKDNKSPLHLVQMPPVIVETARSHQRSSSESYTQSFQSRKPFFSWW
#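 PI4K2A activity was measured by ADP-Glo luminescence: enzyme (4 ug/mL stock) and phosphatidylinositol (1.2 mM stock) in Tris pH 7.5/MgCl2/EGTA/Triton X-100 buffer were reacted with ATP (300 microM stock) for one hour at ambient temperature.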
# GALK inhibitor: galactokinase (human) inhibition | P51570 | Purified GALK, Kinase-Glo residual ATP luminescence | Potency, µM (series often up to 57.5 µM), for inactives: top-dose activity change, negative = inhibition, actives largely listed as inhibitors | hit rate 0.007% among 270,000; note: potency is the fitted concentration of half-maximal effect; % is set by controls: 0 for no effect and ±100 for the full control effect
#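 Quantitative HTS: GALK 5 nM, ATP 35 uM, galactose 100 uM, 1 h room temperature, then luciferase-based ATP detection.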
# HTT cytoprotect: cytoprotection in Huntington HTT-Q103 PC12 cell model; PC12 HTT-Q103 induced, cytoprotection, ATP luminescence, 40 h; Potency, µM (titrated, usually from 56.4 µM), for the others: cytoprotection (ATP increase), hits mostly activators; hit rate 0.14% among 230,000; AID 1471; note: potency is the fitted concentration of half-maximal effect; % of control where 0% means no effect; nearly all actives have a fitted effect of over 45% in size
#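 Compounds added alongside 100 nM tebufenozide, which induces toxic Q103 huntingtin exon 1-GFP in stable PC12 cells; surviving cells quantified by luminescent ATP measurement. Medium: phenol red-free DMEM, 5% equine and 5% calf serum.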
# HTT aggregate: mutant huntingtin aggregation inhibition; PC12 HttQ103-GFP aggregates, Acumen cytometry, 40 h; Potency, µM (series often up to 46.1 µM), inactives show top-dose activity change, negative = inhibition, actives largely listed as inhibitors; hit rate 1.1% among 220,000; AID 1688; note: potency is the fitted concentration of half-maximal effect; % is set by controls: 0 for no effect and ±100 for the full control effect; nearly all actives have a fitted effect of over 60% in size
#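 Compounds (qHTS titration) were added to PC12 cells expressing an ecdysone-driven HTT exon 1 Q103–GFP fusion after induction with 100 nM tebufenozide. Aggregate formation was measured as GFP objects in cell lysates.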
# * = called active by the depositor; ? = inconclusive; . = no result given; ! = a repeat was not active; [ ] = another dose, or the depositor's remark. Many of the other results were omitted from the sample, so hits are more common in it than they were. Unless noted, calls come from the whole dose curve; as a rule, active = well fitted curve in the direction sought with a large enough effect; inconclusive = small, poorly fitted or top-dose-only effect, or another doubt; inactive = no such curve, though single readings can be large; an effect the other way counts as inactive or inconclusive.
SMILES,PI4K2A block,GALK inhibitor,HTT cytoprotect,HTT aggregate
O=C(CCC(=O)N/N=C/c1ccccc1O)NCc1ccccc1,0.6,1.2%,4.4%[10 µM],10µM*
O=C(Nc1ccc(N2CCOCC2)c(F)c1)c1ccncc1,-0.3,-2.2%,-22.5%,2.24µM*
COc1ccc(-n2c(COc3ccc(Cl)cc3)nnc2SCC(=O)Nc2ccc3c(c2)OCO3)cc1,-1.6,.,.,.
O=C(Nc1cc(Cl)ccc1N1CCOCC1)c1ccc(N2CCCCC2)c([N+](=O)[O-])c1,2.6,.,.,.
COc1ccnc2c1CCCCC2S(=O)c1nc2ccccc2[nH]1 (stereo unspecified),-2.1,.,.,.
CN=c1sc2c(n1C)C(=O)c1ccccc1C2=O,-13.9,.,.,.
COc1cccc2c1C(=O)c1c(O)c3c(c(O)c1C2=O)C[C@@](O)(C(=O)CO)C[C@@H]3OC1CC(N)C(O)C(C)O1 (stereo partly specified),-4.5,.,-57.5%,2.51µM*
CCCCC[C@H](CC(=O)NO)C(=O)N[C@@H](C(=O)N1CCC[C@H]1CO)C(C)C,.,.,-2.7%[1.9 µM],.
CC1=NN(c2cccc(Cl)c2)C(=O)C1,-59.8*,-0.5%,-1.0%[10 µM],-24.3%[9.22 µM]
Cc1csc2c(NC3CCN(Cc4ccccc4)CC3)ncnc12,-2.5,.,4.6%[10 µM],25.8%[9.22 µM]
N#CCCN(C(=O)CCl)c1cccc(Cl)c1,13.5,-0.8%,-115.8%,17.8µM*
CNC(=O)CN(CCN(CCN(CC(=O)[O-])CC(=O)NC)CC(=O)[O-])CC(=O)[O-].O.[Gd+3],4.0,.,.,.
Cc1ccc(C(=O)CNc2ccc(Cl)cc2)cc1,20.9,-2.2%,-30.1%,10.4%
S=C(NCCN1CCOCC1)Nc1cccc2ccccc12,-0.1,2.7%,-14.9%[10 µM],3.55µM*
C=CCNC(=O)CSc1nc2c(c(=O)[nH]1)CCCC2,-2.5,.,.,.
O=S(=O)(Nc1nnc(-c2ccccc2)s1)c1ccc(Cl)cc1,3.0,-19.5%,-23.6%,35.5µM*
Cc1ccc(OCCN2CCN(c3ncnc4sc(C)c(C)c34)CC2)cc1,1.1,-2.9%,-27.9%,2.51µM*
CCOc1ccc(Nc2nc(N)c3ccccc3n2)cc1,-79.8*,1.9%,.,.
FC(F)(F)c1ccc2nc(CNc3nc(N4CCOCC4)nc4c3ncn4-c3ccsc3)[nH]c2c1,-3.0,.,.,.
O=C1c2ccccc2C(=O)C12OC2c1cccc2ccccc12 (stereo unspecified),?,?,-5.3%[10 µM],35.5µM*
Nc1nc2[nH]cc(CCc3ccc(C(=O)NC(CCC(=O)O)C(=O)O)cc3)c2c(=O)[nH]1 (stereo unspecified),.,.,-40.7%,-32.9%
COc1ccc([N+](=O)[O-])cc1NC(=S)NC(C)=O,-2.4,0.3%,24.0%[10 µM],?
CC(C(O)c1ccccc1)N(C)CCOC(c1ccccc1)c1ccccc1 (stereo unspecified),-0.3,.,.,.
COc1ccc(Oc2ccc(/C=C/C(=O)c3ccc(O)cc3)cc2[N+](=O)[O-])cc1,4.6,.,.,12.6µM*
Cn1cc(C2=C(c3ccc(Cl)cc3Cl)C(=O)NC2=O)c2ccccc21,0.3,.,31.6µM*!,.
SMILES,PI4K2A block,GALK inhibitor,HTT cytoprotect,HTT aggregate
O=C(Cn1c(=O)[nH]c2ccccc2c1=O)N1CCN(Cc2ccc3c(c2)OCO3)CC1,11.6,11.5%,.,.
CO[C@@H]1/C=C\O[C@]2(C)Oc3c(C)c(O)c4c(O)c(c(/C=N\N5CCN(C)CC5)c(O)c4c3C2=O)NC(=O)/C(C)=C\C=C/[C@H](C)[C@H](O)[C@H](C)[C@H](O)[C@H](C)[C@H](OC(C)=O)[C@@H]1C,.,.,0.2%,.
Cc1cc(/C=N/n2cnnc2)c(C)n1-c1ccc(OCc2ccc(Cl)cc2)cc1,3.3,0.4%,-63.0%,2.51µM*
COc1ccc(NS(=O)(=O)c2cccc3cccnc23)cc1,3.8,-0.5%,-20.0%[10 µM],12.6µM*
CC(C)=CC[C@@H](O)C1=CC(=O)c2c(O)ccc(O)c2C1=O,.,.,-89.3%,.
Nc1ncn([C@@H]2O[C@@H](CO)[C@@H](O)[C@H]2O)c(=O)n1,.,.,-20.5%[1.9 µM],.
Nc1nc(Nc2ccccc2)nc2ccccc12,?,5.9%,-116.2%[10 µM],-8.8%
CCN1/C(=C/C(C)=C/c2sc3ccccc3[n+]2CC)Sc2ccccc21,-51.0*!,11.0%,-186.3%,1.12µM*
COc1ccc2cc3[n+](cc2c1O)CCc1cc2c(cc1-3)OCO2,-52.3*,.,.,.
COc1cc(N=c2ssnc2Cl)cc(OC)c1,2.5,-0.6%,11.7%,10µM*
